System: TNNI3K
Conditions: concentration: 1 μM,replicates: in singlicate; n = 1
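Further: KINOMEscan kinase panel screen.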

Compound	%Inh
CS(=O)(=O)Nc1ccc(-c2ccnc3[nH]ccc23)cc1 [GSK993273]	7%
O=C(NCC1CC1)c1ccc(-c2cc(C(=O)NC3CC3)ccc2F)cc1 [GW810445]	0%
Cc1cccc2c(-c3ccncc3)c(-c3ccc(F)cc3)nn12.Cl [GW461487]	8%
Cn1ccc2ncnc(Oc3ccc(NC(=O)Nc4cnn(C(C)(C)C)c4)c(Cl)c3)c21	54%
Cn1cc(-c2cccc3c(N)c(C(N)=O)nnc23)cn1	5%
C[C@@H]1CCN(C(=O)N2CCCC2)C[C@@H]1N(C)c1ncnc2[nH]ccc12	18%
Cl.Nc1n[nH]c2cc(-c3ccccn3)ccc12 [GSK2189892]	0%
Cl.c1ccc(Oc2ccc(Nc3ccnc4cc(-c5ccc(CN6CCNCC6)o5)ccc34)cc2)nc1 [GW567142]	0%
CCNCC(Cc1ccccc1)NC(=O)c1cc(Br)c(-c2ccnc3[nH]ccc23)s1.Cl.Cl (centres unmarked) [GSK1383280]	11%
Cc1ccc(Nc2ccnc(Nc3ccc4c(c3)CS(=O)(=O)C4)n2)cc1O.Cl [GW579362]	70%
COc1cccc(C2=C(Nc3cccc(Cl)c3)C(=O)NC2=O)c1 [SB-341556]	14%
CCN1CCN(CCCC(=O)Nc2n[nH]c3nc(-c4ccc(O)cc4)c(Br)cc23)CC1 [SB-731579]	0%
CSc1nccc(-c2c(-c3ccc(F)cc3)ncn2CCCN2CCOCC2)n1.Cl [SB-217146]	0%
COc1cc2nccc(Nc3ccc(Oc4ccccc4)cc3)c2cc1OC.Cl [GI261656]	0%
CS(=O)c1ccc(-c2coc3ccc(-c4n[nH]c(=O)o4)cc23)cc1 (centres unmarked)	0%
Cn1ccc2ncnc(Oc3ccc(NC(=O)Nc4ccnc(C(F)(F)F)c4)c(Cl)c3)c21	58%
CN1CCN(CCCNc2nccc(-c3c(-c4ccc(F)cc4)nn4cc(C(N)=O)ccc34)n2)CC1 [GW622475]	3%
O=C(NOCC1CC1)c1cc(Br)c(F)c(F)c1Nc1ccc(I)cc1Cl	0%
COc1cccc(CNC(=O)NC2CCN(c3ccnc(Nc4cc(OC)c(OC)c(OC)c4)n3)C2)c1 (centres unmarked) [GSK1379765]	0%

Compound	%Inh
COc1cc(Nc2nccc(N3CCC(NC(=O)c4cccc(C#N)c4)C3)n2)cc(OC)c1OC (centres unmarked) [GSK1379751]	14%
COC(=O)c1cccc(NC(=O)NC2CCN(c3ccnc(NCc4ccc(F)cc4)n3)CC2)c1 [GSK1379860]	0%
Cn1ccc2ncnc(Oc3ccc(NC(=O)Nc4cc(C(C)(C)C)on4)c(Cl)c3)c21	90.7%
O=C1NCCc2[nH]c(-c3ccncc3)cc21	0%
Nc1nccc(-c2ccc3c(N)n[nH]c3c2)n1 [GSK1034945]	13%
CC(=O)Nc1ccc(-c2cc3ncnc(SCC(=O)O)c3s2)cc1	0%
NC(=O)c1ccc(-c2cc3ncnc(SCC(=O)O)c3s2)cc1	0%
Cc1cccc(-c2nc(Nc3ccncc3)c3sccc3n2)n1 [GW869641]	7%
Cn1ccc2ncnc(Oc3ccc(NC(=O)Nc4cncc(C(F)(F)F)c4)c(Cl)c3)c21	61%
OCCn1cc(-c2cnc3nnn(Cc4ccc5ncccc5c4)c3n2)cn1	0%
C[C@@H]1CNc2c(sc3ccc4nc(-c5ccc(O)cc5)ccc4c23)C(=O)N1	1%
FC(F)(F)c1cc(Br)cc(Nc2nccc(-c3cnn4ncccc34)n2)c1 [GW810578]	66%
NC(=O)Nc1sc(-c2ccc(F)cc2)cc1C(N)=O [GW789449]	24%
c1ccc(Oc2ccc(Nc3ccnc4ccc(-c5ccccn5)cc34)cc2)cc1 [GW407034]	0%
CCn1c(-c2nonc2N)nc2cncc(CNC3CCNCC3)c21.Cl [SB-747651]	4%
CN(c1ccccc1CNc1nc(Nc2ccc3c(c2)CC(=O)N3)ncc1C(F)(F)F)S(C)(=O)=O	0%
Cc1ccc(C(=O)Nc2ccc(Oc3ccc4nc(NC(=O)C5CC5)cn4c3)c(F)c2)c(=O)n1-c1ccccc1	24%
C[C@@H](Oc1cc(-n2cnc3ccc(-c4ccncc4)cc32)sc1C(N)=O)c1ccccc1Cl [GSK483724]	6%

System: T1, TRKA
T1 construct: gene NTRK1
Conditions: concentration: 1 μM,replicates: in singlicate; n = 1

Compound	%Inh
CS(=O)(=O)Nc1ccc(-c2ccnc3[nH]ccc23)cc1 [GSK993273]	91%
O=C(NCC1CC1)c1ccc(-c2cc(C(=O)NC3CC3)ccc2F)cc1 [GW810445]	14%
Cc1cccc2c(-c3ccncc3)c(-c3ccc(F)cc3)nn12.Cl [GW461487]	37%
Cn1ccc2ncnc(Oc3ccc(NC(=O)Nc4cnn(C(C)(C)C)c4)c(Cl)c3)c21	39%
Cn1cc(-c2cccc3c(N)c(C(N)=O)nnc23)cn1	24%
C[C@@H]1CCN(C(=O)N2CCCC2)C[C@@H]1N(C)c1ncnc2[nH]ccc12	85%
Cl.Nc1n[nH]c2cc(-c3ccccn3)ccc12 [GSK2189892]	23%
Cl.c1ccc(Oc2ccc(Nc3ccnc4cc(-c5ccc(CN6CCNCC6)o5)ccc34)cc2)nc1 [GW567142]	98.7%
CCNCC(Cc1ccccc1)NC(=O)c1cc(Br)c(-c2ccnc3[nH]ccc23)s1.Cl.Cl (centres unmarked) [GSK1383280]	90%
Cc1ccc(Nc2ccnc(Nc3ccc4c(c3)CS(=O)(=O)C4)n2)cc1O.Cl [GW579362]	100%
COc1cccc(C2=C(Nc3cccc(Cl)c3)C(=O)NC2=O)c1 [SB-341556]	0%
CCN1CCN(CCCC(=O)Nc2n[nH]c3nc(-c4ccc(O)cc4)c(Br)cc23)CC1 [SB-731579]	38%
CSc1nccc(-c2c(-c3ccc(F)cc3)ncn2CCCN2CCOCC2)n1.Cl [SB-217146]	0%
COc1cc2nccc(Nc3ccc(Oc4ccccc4)cc3)c2cc1OC.Cl [GI261656]	11%
CS(=O)c1ccc(-c2coc3ccc(-c4n[nH]c(=O)o4)cc23)cc1 (centres unmarked)	26%
Cn1ccc2ncnc(Oc3ccc(NC(=O)Nc4ccnc(C(F)(F)F)c4)c(Cl)c3)c21	5%
CN1CCN(CCCNc2nccc(-c3c(-c4ccc(F)cc4)nn4cc(C(N)=O)ccc34)n2)CC1 [GW622475]	43%
O=C(NOCC1CC1)c1cc(Br)c(F)c(F)c1Nc1ccc(I)cc1Cl	1%
COc1cccc(CNC(=O)NC2CCN(c3ccnc(Nc4cc(OC)c(OC)c(OC)c4)n3)C2)c1 (centres unmarked) [GSK1379765]	52%

Compound	%Inh
COc1cc(Nc2nccc(N3CCC(NC(=O)c4cccc(C#N)c4)C3)n2)cc(OC)c1OC (centres unmarked) [GSK1379751]	60%
COC(=O)c1cccc(NC(=O)NC2CCN(c3ccnc(NCc4ccc(F)cc4)n3)CC2)c1 [GSK1379860]	0%
Cn1ccc2ncnc(Oc3ccc(NC(=O)Nc4cc(C(C)(C)C)on4)c(Cl)c3)c21	96.1%
O=C1NCCc2[nH]c(-c3ccncc3)cc21	10%
Nc1nccc(-c2ccc3c(N)n[nH]c3c2)n1 [GSK1034945]	0%
CC(=O)Nc1ccc(-c2cc3ncnc(SCC(=O)O)c3s2)cc1	31%
NC(=O)c1ccc(-c2cc3ncnc(SCC(=O)O)c3s2)cc1	54%
Cc1cccc(-c2nc(Nc3ccncc3)c3sccc3n2)n1 [GW869641]	6%
Cn1ccc2ncnc(Oc3ccc(NC(=O)Nc4cncc(C(F)(F)F)c4)c(Cl)c3)c21	51%
OCCn1cc(-c2cnc3nnn(Cc4ccc5ncccc5c4)c3n2)cn1	0%
C[C@@H]1CNc2c(sc3ccc4nc(-c5ccc(O)cc5)ccc4c23)C(=O)N1	7%
FC(F)(F)c1cc(Br)cc(Nc2nccc(-c3cnn4ncccc34)n2)c1 [GW810578]	48%
NC(=O)Nc1sc(-c2ccc(F)cc2)cc1C(N)=O [GW789449]	98.6%
c1ccc(Oc2ccc(Nc3ccnc4ccc(-c5ccccn5)cc34)cc2)cc1 [GW407034]	0%
CCn1c(-c2nonc2N)nc2cncc(CNC3CCNCC3)c21.Cl [SB-747651]	0%
CN(c1ccccc1CNc1nc(Nc2ccc3c(c2)CC(=O)N3)ncc1C(F)(F)F)S(C)(=O)=O	99.2%
Cc1ccc(C(=O)Nc2ccc(Oc3ccc4nc(NC(=O)C5CC5)cn4c3)c(F)c2)c(=O)n1-c1ccccc1	100%
C[C@@H](Oc1cc(-n2cnc3ccc(-c4ccncc4)cc32)sc1C(N)=O)c1ccccc1Cl [GSK483724]	57%
